Experimental data published in PubChem BioAssay (EPA / NIEHS).
Several values for one entry are separate records, joined by “and”; a condition that tells them apart may be missing. Equal values may be shown once. A structure can be active in one record and inactive in another. Activity calls are given as the source filed them. How the source made its calls: active means hit-call score of the fitted dose curve at least 0.9, where 1 is the maximum; inactive means score below 0.9.

How the values were obtained:
[1] = read-out: Macrophage colony-stimulating factor (MCSF), CSF1 (gene 1435); assay: BSK_hDFCGF_MCSF: BioMAP Diversity Plus: hDFCGF Assay for Macrophage colony-stimulating factor (MCSF) Biomarker Activity (AID 2283060); settings: primary human foreskin fibroblasts; actives raise or lower the signal
How it was run: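 Human foreskin primary fibroblasts were treated with test chemical for 24 h, and M-CSF was then measured by ELISA. Data were fitted bidirectionally against DMSO as the negative control and activity baseline.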

[2] = read-out: TIMP metallopeptidase inhibitor 1 (TIMP1), TIMP1 (gene 7076); assay: BSK_hDFCGF_TIMP1: BioMAP Diversity Plus: hDFCGF Assay for TIMP metallopeptidase inhibitor 1 (TIMP1) Biomarker Activity (AID 2283062); settings: primary human foreskin fibroblasts; actives raise or lower the signal
How it was run: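 Primary human foreskin fibroblasts in the hDFCGF system were dosed with compound for 24 h, then TIMP-1 was measured by ELISA. Activity was fitted bidirectionally relative to DMSO control; parallel SRB staining assessed cytotoxicity.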

[3] = read-out: Monokine induced gamma interferon (MIG), CXCL9 (gene 4283); assay: BSK_hDFCGF_MIG: BioMAP Diversity Plus: hDFCGF Assay for Monokine induced gamma interferon (MIG) Biomarker Activity (AID 2283063); settings: primary human foreskin fibroblasts; actives raise or lower the signal
How it was run: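 ELISA read-out of MIG from primary human dermal fibroblasts 24 h post-dosing. Gain or loss of signal fitted bidirectionally, DMSO as baseline.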

[4] = read-out: Matrix Metallopeptidase 1 (MMP1), MMP1 (gene 4312); assay: BSK_hDFCGF_MMP1: BioMAP Diversity Plus: hDFCGF Assay for Matrix Metallopeptidase 1 (MMP1) Biomarker Activity (AID 2283064); settings: primary human foreskin fibroblasts; actives raise or lower the signal
How it was run: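 Primary human foreskin fibroblasts in the hDFCGF system were dosed with test chemical, and MMP1 was measured by ELISA 24 h later. Values come from bidirectional curve fitting against the DMSO baseline.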

[5] = read-out: Vascular cell adhesion molecule 1 (VCAM1), VCAM1 (gene 7412); assay: BSK_hDFCGF_VCAM1: BioMAP Diversity Plus: hDFCGF Assay for Vascular cell adhesion molecule 1 (VCAM1) Biomarker Activity (AID 2283065); settings: primary human foreskin fibroblasts; actives raise or lower the signal;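 on AC50: VCAM-1 protein level quantified by ELISA after 24 h chemical exposure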
How it was run: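 Primary human foreskin fibroblasts (hDFCGF system) were dosed with chemical and VCAM-1 was measured by ELISA 24 h later. Bidirectional curve fitting used DMSO as negative control and activity baseline.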

[6] = read-out: Plasminogen activator inhibitor-1 (PAI1), SERPINE1 (gene 5054); assay: BSK_hDFCGF_PAI1: BioMAP Diversity Plus: hDFCGF Assay for Plasminogen activator inhibitor-1 (PAI1) Biomarker Activity (AID 2283066); settings: primary human foreskin fibroblasts; actives raise or lower the signal
How it was run: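 Human foreskin fibroblast primary cells, 24 h chemical exposure; PAI-1 measured by ELISA. Bidirectional fitting relative to DMSO; parallel cultures stained with SRB for total protein to flag overt cytotoxicity.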

[7] = read-out: Intercellular Adhesion Molecule 1 (ICAM1), ICAM1 (gene 3383); assay: BSK_KF3CT_ICAM1: BioMAP Diversity Plus: KF3CT Assay for Intercellular Adhesion Molecule 1 (ICAM1) Biomarker Activity (AID 2283067); settings: primary human keratinocytes with fibroblasts; actives raise or lower the signal
How it was run: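 Human keratinocyte plus foreskin fibroblast primary co-culture was exposed to chemical for 24 h. ICAM-1 was then quantified by ELISA, and the data were fit bidirectionally against DMSO as the negative control and baseline.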

[8] = read-out: Interferon-gamma inducible Protein 10 (IP10), CXCL10 (gene 3627); assay: BSK_KF3CT_IP10: BioMAP Diversity Plus: KF3CT Assay for Interferon-gamma inducible Protein 10 (IP10) Biomarker Activity (AID 2283068); settings: primary human keratinocytes with fibroblasts; actives raise or lower the signal
How it was run: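 KF3CT co-culture (keratinocytes + foreskin fibroblasts), 24 h compound, IP-10 by ELISA; bidirectional fit vs DMSO baseline.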

[9] = BSK_KF3CT_SRB: Viability Assessment in the BioMAP Diversity Plus: KF3CT Assay (AID 2283069); settings: primary human keratinocytes with fibroblasts;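 further: total protein by sulforhodamine B staining as a cytotoxicity measure; read 24 h after compound addition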
How it was run: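 Human primary keratinocyte plus foreskin fibroblast co-culture exposed to chemicals for 24 h. Total protein measured by 0.1% sulforhodamine B staining after 10% TCA fixation, read at 560 nm; bidirectional fitting versus DMSO baseline.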

[10] = read-out: Interleukin-1 alpha (IL1a), IL1A (gene 3552); assay: BSK_KF3CT_IL1a: BioMAP Diversity Plus: KF3CT Assay for Interleukin-1 alpha (IL1a) Biomarker Activity (AID 2283070); settings: primary human keratinocytes with fibroblasts; actives raise or lower the signal
How it was run: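 Human keratinocyte plus foreskin fibroblast primary co-culture, sampled 24 h after chemical dosing. IL-1a measured by ELISA; responses fitted bidirectionally against DMSO baseline (negative control), so gain or loss of signal both count.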

[11] = read-out: TIMP metallopeptidase inhibitor 2 (TIMP2), TIMP2 (gene 7077); assay: BSK_KF3CT_TIMP2: BioMAP Diversity Plus: KF3CT Assay for TIMP metallopeptidase inhibitor 2 (TIMP2) Biomarker Activity (AID 2283071); settings: primary human keratinocytes with fibroblasts; actives raise or lower the signal
How it was run: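 Co-culture of human primary keratinocytes and foreskin fibroblasts, measured 24 h after chemical dosing. TIMP-2 quantified by ELISA and fitted in both directions relative to DMSO. Cytotoxicity checked in parallel cultures by SRB total-protein staining.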

[12] = read-out: C-C motif chemokine 2 (Homo sapiens) (UniProt P13500); assay: BSK_KF3CT_MCP1: BioMAP Diversity Plus: KF3CT Assay for Monocyte Chemoattractant Protein 1 (MCP1/CCL2) Biomarker Activity (AID 2283073); settings: primary human keratinocytes with fibroblasts; actives raise or lower the signal
How it was run: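 Human keratinocyte plus foreskin fibroblast primary co-culture exposed to chemical for 24 h. MCP-1 levels measured by ELISA. Bidirectional curve fitting relative to DMSO negative control as baseline.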

[13] = read-out: Matrix Metallopeptidase 9 (MMP9), MMP9 (gene 4318); assay: BSK_KF3CT_MMP9: BioMAP Diversity Plus: KF3CT Assay for Matrix Metallopeptidase 9 (MMP9) Biomarker Activity (AID 2283074); settings: primary human keratinocytes with fibroblasts; actives raise or lower the signal;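 on AC50: MMP9 protein level quantified by ELISA in the co-culture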
How it was run: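 Keratinocyte plus foreskin fibroblast human primary skin co-culture was dosed with chemical and MMP-9 was quantified by ELISA 24 h later. Bidirectional curve fitting used DMSO as negative control and activity baseline.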

[14] = read-out: urokinase plasminogen activator (uPA), PLAU (gene 5328); assay: BSK_KF3CT_uPA: BioMAP Diversity Plus: KF3CT Assay for urokinase plasminogen activator (uPA) Biomarker Activity (AID 2283075); settings: primary human keratinocytes with fibroblasts; actives raise or lower the signal
How it was run: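 Human keratinocyte plus foreskin fibroblast primary co-culture exposed to chemical for 24 h. uPA levels were quantified by ELISA, and activity was fitted bidirectionally against a DMSO negative-control baseline.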

[15] = read-out: CD40, CD40 (gene 958); assay: BSK_LPS_CD40: BioMAP Diversity Plus: LPS Assay for CD40 Biomarker Activity (AID 2283076); settings: primary human HUVEC with PBMC; actives raise or lower the signal
How it was run: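 Primary human umbilical vein endothelial cells co-cultured with peripheral blood mononuclear cells, LPS-stimulated, were dosed with chemical and read 24 h later. CD40 levels were measured by ELISA and fitted bidirectionally against DMSO as negative control and baseline.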

[16] = read-out: E-selectin (Homo sapiens) (UniProt P16581); assay: BSK_LPS_Eselectin: BioMAP Diversity Plus: LPS Assay for Eselectin Biomarker Activity (AID 2283077); settings: primary human HUVEC with PBMC; actives raise or lower the signal
How it was run: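 Human umbilical vein endothelial cells co-cultured with peripheral blood mononuclear cells under LPS stimulation; E-selectin measured by ELISA 24 h after chemical dosing. Activity fitted bidirectionally against DMSO as negative control and baseline.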

[17] = read-out: Interleukin-8 (IL8), CXCL8 (gene 3576); assay: BSK_LPS_IL8: BioMAP Diversity Plus: LPS Assay for Interleukin-8 (IL8) Biomarker Activity (AID 2283078); settings: primary human HUVEC with PBMC; actives raise or lower the signal
How it was run: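 Human umbilical vein endothelial cells co-cultured with PBMC were stimulated with LPS; IL-8 levels were measured by ELISA 24 h after chemical dosing. Activity was fitted bidirectionally against DMSO as negative control and baseline.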

[18] = BSK_LPS_SRB: Viability Assessment in the BioMAP Diversity Plus: LPS Assay (AID 2283079); settings: primary human HUVEC with PBMC;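 further: total protein by sulforhodamine B absorbance as a cytotoxicity measure; measured one day after compound addition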
How it was run: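 Human umbilical vein endothelial cells co-cultured with PBMC (LPS system) were dosed for 24 h. Total protein was stained with 0.1% sulforhodamine B after 10% TCA fixation, read at 560 nm, and fitted bidirectionally against DMSO baseline.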

[19] = read-out: Transforming growth factor beta 1 (TGFb1), TGFB1 (gene 7040); assay: BSK_KF3CT_TGFb1: BioMAP Diversity Plus: KF3CT Assay for Transforming growth factor beta 1 (TGFb1) Biomarker Activity (AID 2283072); settings: primary human keratinocytes with fibroblasts; actives raise or lower the signal
How it was run: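 Human keratinocyte/foreskin fibroblast co-culture; TGF-b1 measured by ELISA 24 h after dosing, fitted bidirectionally versus DMSO. Cytotoxicity checked in parallel cultures by total protein (SRB staining, 560 nm).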

Measured: AC50

Sequence of E-selectin (Homo sapiens) (P16581 whole entry, looked up): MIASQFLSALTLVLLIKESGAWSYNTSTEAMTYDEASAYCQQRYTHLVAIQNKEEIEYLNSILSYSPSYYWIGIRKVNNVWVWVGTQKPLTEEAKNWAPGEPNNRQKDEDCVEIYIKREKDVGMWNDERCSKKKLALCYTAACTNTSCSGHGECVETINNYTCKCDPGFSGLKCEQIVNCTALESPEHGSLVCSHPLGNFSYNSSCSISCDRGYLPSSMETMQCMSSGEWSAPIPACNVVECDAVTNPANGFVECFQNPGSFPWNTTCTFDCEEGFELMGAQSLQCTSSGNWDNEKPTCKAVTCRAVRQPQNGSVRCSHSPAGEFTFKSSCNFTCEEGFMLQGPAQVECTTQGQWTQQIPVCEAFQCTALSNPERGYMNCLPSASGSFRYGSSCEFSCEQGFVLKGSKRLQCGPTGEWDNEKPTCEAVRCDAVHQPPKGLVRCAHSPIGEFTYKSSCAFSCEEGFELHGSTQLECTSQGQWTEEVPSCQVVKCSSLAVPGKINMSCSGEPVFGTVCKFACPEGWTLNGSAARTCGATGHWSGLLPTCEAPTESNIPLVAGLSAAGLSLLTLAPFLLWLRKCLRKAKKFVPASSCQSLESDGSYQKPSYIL

OCC(F)(F)C(F)(F)C(F)(F)CO
not listed: [19]
inactive: all other assays above

FC(F)(F)C(F)(F)C(F)(F)C(F)(F)C(F)(F)C(F)(F)CC[Si](Cl)(Cl)Cl
not listed: [19]
inactive: all other assays above

CCN(CC)c1ccc2c(c1)Oc1cc(N(CC)CC)ccc1C21OC(=O)c2ccccc21
active: [17] 6.55 µM
inactive: all other assays above

CCN=C1C=CC(=C(c2ccc(N(CC)CC)cc2)c2ccc(N(CC)CC)cc2)c2ccccc21
inactive: [9]
active: [1] 1.37 µM and 1.28 µM | [2] 1.42 µM and 1.3 µM | [3] 1.73 µM and 1.47 µM | [4] 1.29 µM and 1.26 µM | [5] 1.42 µM and 854 nM | [6] 1.31 µM and 1.23 µM | [7] 3.19 µM and 3.16 µM | [8] 2.87 µM and 2.44 µM | [12] 3.2 µM and 2.66 µM | [13] 1.61 µM and 1.54 µM | [14] 2.62 µM and 1.92 µM | [15] 244 nM and 1.3 µM | [16] 974 nM and 574 nM | [17] 782 nM and 483 nM | [18] 2.39 µM and 2.33 µM

NC(=O)C(F)(F)C(F)(F)C(F)(F)F
not listed: [11] | [19]
inactive: all other assays above

Nc1cc([N+](=O)[O-])cc(Cl)c1O
not listed: [10] | [11]
inactive: all other assays above

OCC(F)(F)C(F)(F)C(F)(F)C(F)(F)C(F)(F)C(F)(F)C(F)(F)C(F)(F)CO
inactive: [8] | [14] | [15] | [16] | [17] | [18]
active: [1] 47.9 µM and 46.7 µM | [2] 46.7 µM and 54.5 µM | [3] 44 µM and 45.1 µM | [4] 55.2 µM and 48.8 µM | [5] 42.5 µM and 21.8 µM | [6] 54.9 µM and 56.4 µM | [7] 42.4 µM and 42.7 µM | [8] 35.2 µM | [9] 50.9 µM and 44.1 µM | [12] 50.8 µM and 42.3 µM | [13] 50.3 µM and 49.4 µM | [16] 559 nM

O=S(=O)(Cl)C(F)(F)C(F)(F)C(F)(F)C(F)(F)C(F)(F)C(F)(F)C(F)(F)C(F)(F)F
active: [8] 34.8 µM and 32.5 µM | [13] 30 µM and 51.1 µM | [17] 30 µM
not listed: [19]
inactive: all other assays above

O=C1C=CC(=O)N1c1ccc(Cc2ccc(N3C(=O)C=CC3=O)cc2)cc1
active: [1] 2 µM | [2] 2.7 µM | [3] 3.48 µM | [4] 1.99 µM | [5] 1.5 µM | [6] 2.48 µM | [7] 3.64 µM | [8] 6.7 µM | [9] 1.97 µM | [10] 2.69 µM | [19] 3.46 µM | [12] 1.99 µM | [13] 5.44 µM | [14] 5.55 µM | [15] 10.4 µM | [16] 12400 nM | [17] 20 µM | [18] 14.6 µM

O=C(c1ccccc1)c1ccc(O)cc1O
active: [13] 26 µM
not listed: [10]
inactive: all other assays above

CN(C(=O)C(F)(F)C(F)(F)C(F)(F)F)[Si](C)(C)C
not listed: [11] | [19]
inactive: all other assays above

Brc1nc2ccccc2s1
not listed: [10]
inactive: all other assays above
